The results in this text go back to PubChem BioAssay (Tox21).

Inconclusive results are not listed. Calls of active or inactive are those of the source. Unless noted, calls follow the shape of the dose curve; as a rule, active = well fitted curve in the direction sought with a large enough effect in the repeat runs; inconclusive = weak or mixed curves; inactive = no such curve, though single readings can be large; an effect the other way counts as inactive or inconclusive.

Experiment [1] has as its target Estrogen receptor (Homo sapiens) (UniProt P03372). Description: qHTS assay to identify small molecule antagonists of the estrogen receptor alpha (ER-alpha) signaling pathway using the BG1 cell line in the presence of 0.1 nM 17-beta-estradiol (AID 1259244). Also: nearly all actives have a fitted effect of over 50% in size. Also: potency is read from the fitted curve at half-maximal effect. In a few lines:
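Antagonist mode: compounds in DMSO are pinned onto VM7Luc4E2 reporter cells, 0.1 nM final 17beta-estradiol is added, and after 22 h at 37C luciferase luminescence is measured with ONE-Glo.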

The nature of experiment [2]: qHTS assay to identify small molecule HDAC inhibitors (AID 1259364).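 Also: wild-type HCT-116 cells with endogenous class I/II HDAC activity; top concentration of the series differs between compounds; nearly all actives have a fitted effect of over 45% in size.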 In short, it runs like this: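 Cells (HCT-116, wild type) are seeded at 1,500 per well, incubated overnight, treated with compound in DMSO for 2 hr, then developed with HDAC-Glo I/II reagent for 30 min at room temperature.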
A short description of experiment [3]: qHTS assay to identify small molecule HDAC inhibitors - cell viability counter screen (AID 1259365). Also: series mostly up to about 92 µM; nearly all actives have a fitted effect of over 50% in size. In a few lines:
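After overnight seeding at 1,500 cells per well, wild-type HCT-116 cultures took up compounds in DMSO for 2hr at 37 C. Viable cell content came from luminescence with CellTiter-Glo.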
In general terms: Quantitative high-throughput screening tests each substance at several concentrations.

The nature of experiment [4]: qHTS assay to identify small molecule agonists of the sonic hedgehog signaling (Shh) pathway - cell viability counter screen (AID 1259366). Also: nearly all actives have a fitted effect of over 50% in size. Also: potency is read from the fitted curve at half-maximal effect. In a few lines:
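Same-well cytotoxicity read. Gli1-Luc reporter 3T3 cells; compounds 24hr, 37C/5% CO2; CellTiter-Fluor fluorescence.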

Experiment [5] in a line: qHTS assay to identify small molecule agonists of the sonic hedgehog signaling (Shh) pathway (AID 1259368; calls by dose curve;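 also: NIH/3T3-derived 3T3Gli1-Luc cells carrying a stable Gli1-driven firefly luciferase reporter; series mostly up to about 92 µM; nearly all actives have a fitted effect of over 15% in size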). In a few lines: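 Cells of a mouse NIH/3T3 clone stably expressing luciferase under the Gli1 transcriptional response element are exposed to test chemicals for 24 hr at 37 C. Pathway activation is detected as a rise in luminescence.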
Experiment [6] is described as follows: qHTS assay to identify small molecule antagonists of the sonic hedgehog signaling (Shh) pathway (AID 1259369; calls by dose curve; also: nearly all actives have a fitted effect of over 45% in size; also: potency is read from the fitted curve at half-maximal effect). In short, it runs like this: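 Cells are plated and held 4hr at 37 C, compounds (DMSO) are pinned in, conditioned medium is added to stimulate the pathway, and after 24hr luciferase reagent is added for 30min before luminescence is read.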
The target of experiment [7] is Estrogen receptor beta (Homo sapiens) (UniProt Q92731). The experiment in a line: qHTS assay to identify small molecule agonists of the estrogen receptor beta (ER-beta) signaling pathway (AID 1259377; active = well fitted activation curve with a large enough effect in the signal ratio in the repeat runs, not every such curve was filed as active; the % refers to the signal ratio). In a few lines: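 Read-out: beta-lactamase FRET fluorescence. Cell line: ER-beta-UAS-bla HEK293T in 2% charcoal-stripped FBS. Exposure: 16 hr at 37C. Substrate step: 2 h at room temperature.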

Experiment [8] in a line: qHTS assay to identify small molecule agonists of the estrogen receptor beta (ER-beta) signaling pathway - cell viability counter screen (AID 1259380). Also: nearly all actives have a fitted effect of over 30% in size. Also: potency is read from the fitted curve at half-maximal effect. In short, it runs like this:
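Cytotoxicity is measured in parallel with the reporter screen: after 16 hr compound exposure at 37C and a 2 hr LiveBLAzer step, CellTiter-Glo is added to the same ER-beta-UAS-bla HEK293T wells and luminescence read after 30 min.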

Experiment [9] is described as follows: qHTS assay to identify small molecule antagonists of the estrogen receptor beta (ER-beta) signaling pathway - cell viability counter screen (AID 1259382). Also: nearly all actives have a fitted effect of over 55% in size. Also: potency is read from the fitted curve at half-maximal effect. In short, it runs like this:
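Cytotoxicity counter screen multiplexed with the beta-lactamase antagonist assay: GripTite HEK293T ER-beta-bla cells were treated 16 hr with test chemicals in the presence of 1nM 17-beta-estradiol, and viability was measured by CellTiter-Glo.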

Experiment [10] can be described thus: qHTS assay to identify small molecule agonists or antagonists of the thyroid stimulating hormone receptor (TSHR) signaling pathway - wild type cell line counter screen (AID 1259384; calls by dose curve). In short, it runs like this: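 Wild-type Hek293 cells, 800/well, 18 h at 37C, then compound with Ro20-1724 for 30 min RT. cAMP by HTRF (cAMP-d2/anti-cAMP cryptate), 1 h RT, fluorescence read. 15 concentrations, triplicates.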

Experiment [11] in a line: qHTS assay to identify small molecule agonists of the estrogen receptor alpha (ER-alpha) signaling pathway in the presence of an antagonist - cell viability counter screen (AID 1259386).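 Also: cells exposed to compounds for 22 h at 37 °C before the viability read; nearly all actives have a fitted effect of over 30% in size.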 Also: potency is read from the fitted curve at half-maximal effect. In a few lines:
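Cytotoxicity was measured in parallel with the ERE-luciferase agonist screen, in the same wells. The cells were VM7Luc4E2, which endogenously express ER-alpha, and treatment was with compounds plus 10.0nM ICI-182,780 for 22hr.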

Experiment [12] concerns the target Progesterone receptor (Homo sapiens) (UniProt P06401). The experiment in a line: qHTS assay to identify small molecule agonists of the progesterone receptor (PR) signaling pathway (AID 1346784; calls by dose curve; also: nearly all actives have a fitted effect of over 30% in size). In short, it runs like this:
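Compounds were tested for PR agonism in HEK 293T cells bearing a beta-lactamase gene under UAS control. Treatment lasted 16 hr at 37C; signal came from fluorescence of a FRET substrate.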

The nature of experiment [13]: qHTS assay to identify small molecule antagonists of the sonic hedgehog signaling (Shh) pathway - cell viability counter screen (AID 1259367). Also: nearly all actives have a fitted effect of over 55% in size. Also: potency is read from the fitted curve at half-maximal effect. In short, it runs like this: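 Fluorescence read-out (CellTiter-Fluor, 1 hr at 37C) taken after 23 hr compound treatment of 3T3 Gli1-Luc cells stimulated with conditioned medium. Cells were seeded at 2,000 per well and pre-incubated 4 hr.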

The target in experiment [14] is Estrogen receptor beta (Homo sapiens) (UniProt Q92731). Description: qHTS assay to identify small molecule antagonists of the estrogen receptor beta (ER-beta) signaling pathway (AID 1259378; active = well fitted inhibition curve with a large enough effect in the signal ratio in the repeat runs, not every such curve was filed as active; the % refers to the signal ratio). In short, it runs like this: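 ER-beta-UAS-bla HEK293T cells in 2% charcoal-stripped FBS medium treated with compound plus 1nM final 17-beta-estradiol for 16 hr at 37C. Beta-lactamase reporter read by FRET substrate fluorescence after 2 hours at room temperature.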

Experiment [15] is described as follows: qHTS assay to identify small molecule agonists of the androgen receptor (AR) signaling pathway in the presence of an antagonist - cell viability counter screen (AID 1259379).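 Also: MDA-kb2 human breast cancer cells carrying an MMTV luciferase reporter; series mostly up to about 92 µM; nearly all actives have a fitted effect of over 25% in size.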 In a few lines:
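Cytotoxicity is assessed by CellTiter-Fluor in MDA-kb2 cells carrying an MMTV-driven luciferase reporter. Cells receive 3.0uM nilutamide plus compounds at 15 concentrations and incubate 16 hr at 37C without CO2 before fluorescence reading.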

In experiment [16] the target is Estrogen receptor (Homo sapiens) (UniProt P03372). Description: qHTS assay to identify small molecule agonists of the estrogen receptor alpha (ER-alpha) signaling pathway in the presence of an antagonist (AID 1259383; calls by dose curve; also: nearly all actives have a fitted effect of over 15% in size; also: potency is read from the fitted curve at half-maximal effect; as to activation: top concentration of the series differs between compounds). In a few lines:
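Agonist-mode confirmation in the presence of the ER antagonist ICI-182,780 at 10.0nM final. Breast-derived VM7Luc4E2 reporter cells were exposed to compounds for 22hr, and ERE-driven luciferase was quantified by luminescence.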

Experiment [17] addresses Thyrotropin receptor (Homo sapiens) (UniProt P16473). Description: qHTS assay to identify small molecule antagonists of the thyroid stimulating hormone receptor (TSHR) signaling pathway (AID 1259385; calls by dose curve; also: nearly all actives have a fitted effect of over 20% in size; also: potency is read from the fitted curve at half-maximal effect). In a few lines: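 TSHR-HEK293 cells (800/well) plated 18 h, then compounds with Ro20-1724 and TSH at 1.5 ng/mL final, 30 min at room temperature. cAMP quantified by HTRF (cAMP-d2/anti-cAMP-cryptate, 1 h); 15 concentrations in triplicate.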

For experiment [18], the target named is Androgen receptor (Homo sapiens) (UniProt P10275). Description: qHTS assay to identify small molecule agonists of the androgen receptor (AR) signaling pathway in the presence of an antagonist (AID 1259381; calls by dose curve; also: nearly all actives have a fitted effect of over 15% in size). In a few lines:
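Agonist-mode confirmation screen: human MDA-kb2 cells stably expressing luciferase under an MMTV promoter bearing AR and GR response elements, co-treated with 3.0uM nilutamide (final). Luminescence measured after 16hr compound incubation.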

Sequence of Progesterone receptor (Homo sapiens) (P06401 whole entry, looked up): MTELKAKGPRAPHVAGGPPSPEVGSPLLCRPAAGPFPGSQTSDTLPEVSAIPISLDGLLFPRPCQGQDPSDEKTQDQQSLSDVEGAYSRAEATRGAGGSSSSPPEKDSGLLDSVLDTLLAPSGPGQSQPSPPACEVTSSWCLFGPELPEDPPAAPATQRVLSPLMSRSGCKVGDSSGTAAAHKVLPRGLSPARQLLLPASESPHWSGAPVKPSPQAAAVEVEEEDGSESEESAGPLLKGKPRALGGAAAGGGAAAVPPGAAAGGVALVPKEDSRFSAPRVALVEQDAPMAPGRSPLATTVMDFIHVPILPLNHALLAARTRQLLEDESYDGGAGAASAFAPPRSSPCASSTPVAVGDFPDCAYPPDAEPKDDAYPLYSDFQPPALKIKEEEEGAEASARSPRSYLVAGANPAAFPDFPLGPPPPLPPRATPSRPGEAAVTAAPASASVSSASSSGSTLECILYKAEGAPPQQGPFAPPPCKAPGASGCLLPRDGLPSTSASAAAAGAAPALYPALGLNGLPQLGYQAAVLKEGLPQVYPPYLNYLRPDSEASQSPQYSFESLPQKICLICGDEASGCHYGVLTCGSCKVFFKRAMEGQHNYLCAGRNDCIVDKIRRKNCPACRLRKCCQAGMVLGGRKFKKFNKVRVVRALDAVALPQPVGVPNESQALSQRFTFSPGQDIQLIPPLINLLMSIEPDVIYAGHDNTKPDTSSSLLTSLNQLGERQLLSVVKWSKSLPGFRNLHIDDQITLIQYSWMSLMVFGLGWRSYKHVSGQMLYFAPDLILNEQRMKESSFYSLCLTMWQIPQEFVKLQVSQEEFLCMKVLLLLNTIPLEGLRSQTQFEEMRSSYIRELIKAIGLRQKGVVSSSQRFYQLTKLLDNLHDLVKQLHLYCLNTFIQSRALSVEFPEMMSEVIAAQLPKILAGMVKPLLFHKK
Sequence of Estrogen receptor beta (Homo sapiens) (Q92731 whole entry, looked up): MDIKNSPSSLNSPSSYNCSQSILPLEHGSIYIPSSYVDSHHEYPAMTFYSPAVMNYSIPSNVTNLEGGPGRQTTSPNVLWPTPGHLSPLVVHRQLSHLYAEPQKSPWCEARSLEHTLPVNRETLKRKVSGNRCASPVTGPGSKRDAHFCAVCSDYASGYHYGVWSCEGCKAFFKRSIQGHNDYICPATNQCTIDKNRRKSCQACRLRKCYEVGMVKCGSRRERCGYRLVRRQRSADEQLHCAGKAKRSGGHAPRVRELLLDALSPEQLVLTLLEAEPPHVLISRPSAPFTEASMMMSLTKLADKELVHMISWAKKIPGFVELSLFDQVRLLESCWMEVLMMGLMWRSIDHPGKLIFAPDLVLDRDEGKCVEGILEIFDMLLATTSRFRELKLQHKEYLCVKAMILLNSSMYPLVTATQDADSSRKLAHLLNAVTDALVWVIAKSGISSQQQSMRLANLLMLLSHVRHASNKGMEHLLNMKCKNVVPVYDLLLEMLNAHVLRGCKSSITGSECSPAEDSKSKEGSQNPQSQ
Sequence of Estrogen receptor (Homo sapiens) (P03372 whole entry, looked up): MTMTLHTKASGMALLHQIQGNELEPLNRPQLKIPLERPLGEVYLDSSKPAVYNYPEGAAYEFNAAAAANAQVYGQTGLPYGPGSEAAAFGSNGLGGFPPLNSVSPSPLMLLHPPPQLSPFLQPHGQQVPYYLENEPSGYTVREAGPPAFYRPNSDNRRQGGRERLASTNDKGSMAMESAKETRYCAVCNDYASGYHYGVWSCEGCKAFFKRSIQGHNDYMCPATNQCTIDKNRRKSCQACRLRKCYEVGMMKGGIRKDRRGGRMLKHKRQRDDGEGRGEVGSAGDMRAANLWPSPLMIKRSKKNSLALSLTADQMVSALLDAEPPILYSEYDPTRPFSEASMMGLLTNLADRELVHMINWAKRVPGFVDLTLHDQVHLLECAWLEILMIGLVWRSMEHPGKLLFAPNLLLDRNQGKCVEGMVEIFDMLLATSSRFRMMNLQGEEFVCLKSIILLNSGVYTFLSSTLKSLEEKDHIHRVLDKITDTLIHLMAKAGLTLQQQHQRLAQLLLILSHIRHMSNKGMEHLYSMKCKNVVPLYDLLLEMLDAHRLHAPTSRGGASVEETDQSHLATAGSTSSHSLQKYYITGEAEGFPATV
Sequence of Thyrotropin receptor (Homo sapiens) (P16473 whole entry, looked up): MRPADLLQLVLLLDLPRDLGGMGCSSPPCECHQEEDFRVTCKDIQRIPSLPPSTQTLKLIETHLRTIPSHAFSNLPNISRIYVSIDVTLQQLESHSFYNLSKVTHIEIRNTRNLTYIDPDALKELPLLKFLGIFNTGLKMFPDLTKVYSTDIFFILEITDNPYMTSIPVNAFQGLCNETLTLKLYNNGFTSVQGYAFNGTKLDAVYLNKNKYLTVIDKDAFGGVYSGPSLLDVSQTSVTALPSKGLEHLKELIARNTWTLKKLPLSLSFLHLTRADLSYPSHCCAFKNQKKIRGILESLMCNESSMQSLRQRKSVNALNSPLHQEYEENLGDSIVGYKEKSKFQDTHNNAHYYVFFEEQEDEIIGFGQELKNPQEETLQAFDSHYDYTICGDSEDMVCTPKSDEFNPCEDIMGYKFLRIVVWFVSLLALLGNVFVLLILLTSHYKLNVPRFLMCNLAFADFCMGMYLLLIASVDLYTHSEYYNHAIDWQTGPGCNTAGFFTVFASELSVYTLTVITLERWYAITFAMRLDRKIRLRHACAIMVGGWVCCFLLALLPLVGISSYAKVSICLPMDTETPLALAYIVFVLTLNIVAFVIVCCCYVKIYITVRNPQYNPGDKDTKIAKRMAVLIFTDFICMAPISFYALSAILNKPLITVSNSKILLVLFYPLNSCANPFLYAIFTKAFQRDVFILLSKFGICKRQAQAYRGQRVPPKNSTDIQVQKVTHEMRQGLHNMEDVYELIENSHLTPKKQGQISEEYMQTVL
Sequence of Androgen receptor (Homo sapiens) (P10275 whole entry, looked up): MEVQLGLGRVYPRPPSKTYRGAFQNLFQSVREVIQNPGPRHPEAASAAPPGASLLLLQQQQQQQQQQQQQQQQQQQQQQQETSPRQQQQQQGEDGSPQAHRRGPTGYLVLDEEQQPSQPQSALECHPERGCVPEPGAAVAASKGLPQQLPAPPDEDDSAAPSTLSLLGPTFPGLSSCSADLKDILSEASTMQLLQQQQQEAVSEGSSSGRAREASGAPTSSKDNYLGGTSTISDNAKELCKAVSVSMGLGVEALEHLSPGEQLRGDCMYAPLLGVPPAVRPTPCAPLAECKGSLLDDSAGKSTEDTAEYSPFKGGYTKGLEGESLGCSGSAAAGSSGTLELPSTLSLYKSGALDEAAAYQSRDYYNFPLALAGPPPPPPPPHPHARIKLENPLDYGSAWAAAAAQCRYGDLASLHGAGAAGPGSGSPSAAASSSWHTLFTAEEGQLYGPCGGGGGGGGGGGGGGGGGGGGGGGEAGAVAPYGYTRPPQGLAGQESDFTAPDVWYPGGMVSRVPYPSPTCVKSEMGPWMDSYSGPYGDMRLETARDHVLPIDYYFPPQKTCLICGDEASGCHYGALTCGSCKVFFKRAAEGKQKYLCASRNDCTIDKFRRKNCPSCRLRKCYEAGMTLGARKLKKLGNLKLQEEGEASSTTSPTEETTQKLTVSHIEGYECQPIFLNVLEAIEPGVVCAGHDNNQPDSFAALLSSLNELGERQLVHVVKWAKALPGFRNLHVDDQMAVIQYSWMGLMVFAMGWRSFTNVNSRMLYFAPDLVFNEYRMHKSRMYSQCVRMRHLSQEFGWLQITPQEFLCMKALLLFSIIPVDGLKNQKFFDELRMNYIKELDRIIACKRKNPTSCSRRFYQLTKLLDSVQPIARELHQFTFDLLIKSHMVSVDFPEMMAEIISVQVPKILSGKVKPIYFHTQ

`Cc1ccc2oc(CN(Cc3ccccc3)C(=O)Nc3c(F)cc(F)cc3F)c(-c3ccc(Cl)cc3)c2c1`: the Potency result in experiment [1], in experiment [2], in [3], in experiment [4], in experiment [5] and in experiment [6] was “inactive” each time. Also, the Potency entry in experiment [7], in [8], in experiment [9], in experiment [11] and in experiment [12] was “inactive” in each case. The compound was classed as inactive in [10].

As for `CC(=O)OCC(C)OC(C)=O` (centres undefined), the Potency result in experiment [1], in experiment [2], in experiment [3], in experiment [4], in experiment [13] and in experiment [5] was “inactive” throughout. Also, the Potency entry in experiment [7], in experiment [14], in [15], in experiment [8], in experiment [9] and in experiment [16] was “inactive” throughout. The Potency result in [11] was “inactive”. Further, the Potency in experiment [6] was 68.6 µM (active). For the same compound, the compound was classed as inactive in experiment [10].

Consider `CCCC(C)c1ccccc1O` (centres undefined), for which the Potency result in experiment [1], in [2], in [3], in experiment [5], in [7] and in experiment [15] was “inactive” each time. Moreover, the Potency result in [8], in experiment [9], in experiment [16], in experiment [17], in experiment [11] and in [12] was “inactive” in each case. Further, the compound was classed as inactive in experiment [10].

In the case of `CCCN(CCC)C(=O)C(CCC(=O)OCCCN1CCN(CCOC(=O)Cc2c(C)n(C(=O)c3ccc(Cl)cc3)c3ccc(OC)cc23)CC1)NC(=O)c1ccccc1` (centres undefined), the Potency result in [1], in experiment [2], in experiment [3], in experiment [5], in experiment [15] and in experiment [18] was “inactive” each time. Further, the Potency was 11.9 µM (active) in [4]; 10.6 µM (active) in experiment [13]; 9.44 µM (active) in experiment [6]; 10.6 µM (active) in experiment [8]; 13.3 µM (active) in experiment [9]; 21.1 µM (active) in experiment [11]. Moreover, the result in experiment [10] was inactive.

For the compound `O=C1CCCCCN1SSN1CCCCCC1=O`, the Potency result in experiment [1], in experiment [2], in experiment [3], in [5], in experiment [7] and in experiment [15] was “inactive” in each case. Besides, the Potency result in experiment [8], in experiment [9], in experiment [17], in experiment [11] and in experiment [12] was “inactive” throughout. The Potency in experiment [4] was 19.3 µM (active); in experiment [13], 54.5 µM (active); in experiment [6] it was 9.69 µM (active).

`CCCCCCCCCCCCc1ccc(O)cc1`: the Potency was 61.1 µM (active) in [1]; 43.3 µM (active) in experiment [8]; 48.6 µM (active) in [9]; 10.9 µM (active) in experiment [16]; 68.6 µM (active) in experiment [11]. In addition, the Potency entry in [2], in experiment [3], in [6] and in experiment [17] was “inactive” in each case. Also, the call in experiment [10] was inactive.

As to `COCCCC/C(=N\OCCN)c1ccc(C(F)(F)F)cc1`, the Potency result in experiment [1], in experiment [2], in experiment [3], in experiment [4], in [13] and in experiment [5] was “inactive” throughout. For the same compound, the Potency result in experiment [7], in [11] and in experiment [12] was “inactive” throughout. Besides, the Potency in experiment [8] is 13.3 µM (active); in [17] it was 29.8 µM (active). In experiment [10], the compound was called inactive.
